Experimental data reported in PubChem BioAssay (NCATS).
Inconclusive results are not listed. Active and inactive are the calls of the source. Unless noted, calls come from the whole dose curve; as a rule, active = well fitted curve in either direction with a large enough effect (not every such curve was filed as active); inconclusive = small, poorly fitted or top-dose-only effect, or another doubt; inactive = flat fitted curve, though single readings scatter.

Columns and labels:
[1] = biological target: Lysosomal acid glucosylceramidase (Homo sapiens) (UniProt P04062); assay: Glucocerebrosidase-p2 (AID 348; in the data active = potency below about 10 µM; note: potency is the fitted concentration of half-maximal effect); conditions: purified GBA, blue fluorogenic substrate, 40 min
Chain of Lysosomal acid glucosylceramidase (Homo sapiens) (P04062 whole entry, looked up): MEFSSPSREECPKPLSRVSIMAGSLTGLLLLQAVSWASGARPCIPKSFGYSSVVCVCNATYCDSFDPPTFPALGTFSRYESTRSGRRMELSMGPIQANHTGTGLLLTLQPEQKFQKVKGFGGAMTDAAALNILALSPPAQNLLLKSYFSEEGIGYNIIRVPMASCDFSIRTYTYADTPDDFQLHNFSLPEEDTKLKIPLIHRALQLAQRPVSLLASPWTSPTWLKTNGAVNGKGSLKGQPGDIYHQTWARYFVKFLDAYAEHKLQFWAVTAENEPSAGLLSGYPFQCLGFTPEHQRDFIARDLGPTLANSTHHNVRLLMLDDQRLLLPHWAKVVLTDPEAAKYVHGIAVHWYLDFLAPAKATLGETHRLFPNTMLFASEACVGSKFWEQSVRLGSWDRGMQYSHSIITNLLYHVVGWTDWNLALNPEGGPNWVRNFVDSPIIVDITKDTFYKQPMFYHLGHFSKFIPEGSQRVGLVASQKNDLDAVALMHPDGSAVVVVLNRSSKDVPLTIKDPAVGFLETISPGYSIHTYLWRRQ
In short: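 Normal human glucocerebrosidase (0.2 nM) with blue fluorogenic substrate (80 uM final) in citrate/phosphate pH 5.9 with 10mM sodium taurocholate, 0.01% tween-20; 40 min RT, NaOH/glycine stop; fluorescence Ex 365/Em 440; AC50 from a titration from 0.6 nM upwards.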

[2] = AP1 Signaling Pathway (AID 357); conditions: ME-180 AP-1-bla reporter, EGF-induced, beta-lactamase ratio, 5 h; at 7.69 µM (top of the series) unless noted;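 note: ME-180 reporter cells stimulated with EGF at its EC50 level; % is set by controls: 0 for no effect and ±100 for the full control effect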
In short: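 First, ME-180 AP-1-bla cells were cultured overnight at 37 °C in low-serum Opti-MEM. Next, titrated compounds with EC50 EGF were incubated 5 hours. Finally, CCF4 was added for 2.5 hours and the 460/530 nm ratio recorded.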

[3] = NFAT Signaling Pathway (AID 444); conditions: Jurkat NFAT-bla M1, carbachol, beta-lactamase ratio, 5 h; at 7.69 µM (top of the series) unless noted;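 note: carbachol stimulus at about its EC50 of 1 µM final; % is set by controls: 0 for no effect and ±100 for the full control effect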
In short: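 Jurkat cells carrying an NFAT-driven β-lactamase reporter and co-transfected muscarinic M1 receptor were treated with compound plus carbachol (1 uM final, an EC50 level) for 5 h at 37 °C. CCF4 loading followed for 1 h at RT; 460/530 nm ratio gave %activity.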

[4] = Stat Signaling Pathway (AID 446); conditions: ME-180 (cervical carcinoma) SIE beta-lactamase reporter, IL-6 stimulated, 5 h; at 7.69 µM (top of the series) unless noted;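 note: ME-180 cervical cancer cells given 40 pM IL-6 alongside compound; SIE-controlled beta-lactamase reporter measured as 460/530 nm FRET emission ratio; % is set by controls: 0 for no effect and ±100 for the full control effect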
In short: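 Compound effects on IL-6-induced STAT reporter activity were measured in ME-180 cells. After overnight culture, cells were co-treated with 40 pM IL-6 for 5 hrs before beta-lactamase substrate loading at room temperature.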

[5] = biological target: Glucocorticoid receptor (Homo sapiens) (UniProt P04150); assay: GR-GFP Redistribution (AID 450;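 active = compounds whose dose series gives a full or clear partial fitted curve of increased nuclear translocation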; note: potency is the fitted concentration of half-maximal effect); conditions: U2OS GR-GFP nuclear translocation, laser cytometry, 2 h
Chain of Glucocorticoid receptor (Homo sapiens) (P04150 whole entry, looked up, the tested form may be a part): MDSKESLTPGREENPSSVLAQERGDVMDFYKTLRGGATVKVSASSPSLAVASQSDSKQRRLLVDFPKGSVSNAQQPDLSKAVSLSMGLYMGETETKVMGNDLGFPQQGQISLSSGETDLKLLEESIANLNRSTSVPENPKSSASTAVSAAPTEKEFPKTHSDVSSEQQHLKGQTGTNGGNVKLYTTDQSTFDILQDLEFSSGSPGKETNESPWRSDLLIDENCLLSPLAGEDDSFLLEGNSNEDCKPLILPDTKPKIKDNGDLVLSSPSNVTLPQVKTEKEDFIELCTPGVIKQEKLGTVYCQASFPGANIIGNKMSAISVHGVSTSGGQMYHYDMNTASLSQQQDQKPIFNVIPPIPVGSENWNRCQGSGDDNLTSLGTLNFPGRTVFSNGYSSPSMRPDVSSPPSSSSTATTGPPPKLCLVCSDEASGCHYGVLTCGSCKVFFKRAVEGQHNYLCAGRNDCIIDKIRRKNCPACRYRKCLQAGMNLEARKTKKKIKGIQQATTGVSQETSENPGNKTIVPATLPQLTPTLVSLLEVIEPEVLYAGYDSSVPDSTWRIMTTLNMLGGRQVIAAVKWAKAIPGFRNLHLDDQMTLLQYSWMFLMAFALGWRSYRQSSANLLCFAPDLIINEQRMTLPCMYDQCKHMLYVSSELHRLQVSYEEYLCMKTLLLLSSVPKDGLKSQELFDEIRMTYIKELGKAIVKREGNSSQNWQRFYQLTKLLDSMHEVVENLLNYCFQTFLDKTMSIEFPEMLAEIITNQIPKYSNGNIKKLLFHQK

[6] = biological target: Glucocorticoid receptor (Homo sapiens) (UniProt P04150); assay: GR-EFC Redistribution (AID 451; calls by dose curve; note: potency is the fitted concentration of half-maximal effect); conditions: CHO-K1 GR-EFC translocation, beta-gal luminescence, 2 h
In short: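 CHO-K1 cells stably expressing nuclear-localized β-gal enzyme acceptor and GR fused C-terminally to the enzyme donor fragment; ligand-driven nuclear translocation restores β-gal by complementation. Compounds titrated up to 46 uM final, 2 h at 37 °C; luminescence read.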

[7] = biological target: Mitogen-activated protein kinase 10 (Mus musculus) (UniProt Q61831); assay: JNK3 AlphaScreen Assay (AID 530); conditions: JNK3 lysate, c-Jun phosphorylation; series mostly up to 11.4 µM;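 note: kinase came from lysate of stimulated human HepG2 cells; signal reports phosphorylation of biotinylated GST-cJun 1-79 at Ser73 with 10 µM ATP; % is set by controls: 0 for no effect and ±100 for the full control effect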
In short: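 Phosphorylation of biotinylated GST-cJun(1-79) at Ser73 is measured by AlphaScreen proximity luminescence. Enzyme is JNK3 in HepG2 lysates activated with interleukin-1beta and tumor necrosis factor alpha; ATP is 10 uM final.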

[8] = biological target: 3',5'-cyclic-AMP phosphodiesterase 4B (Homo sapiens) (UniProt Q07343); assay: qHTS Assay for Inhibitors of PDE-IV (AID 607; active = well fitted activation curve with a large enough effect in the main read-out, with a control signal flat, not every such curve was filed as active; note: % of control where 0% means no effect); conditions: HEK293 ACTOne CNG channel cells, membrane potential fluorescence; series mostly up to 22.9 µM
Chain of 3',5'-cyclic-AMP phosphodiesterase 4B (Homo sapiens) (Q07343 whole entry, looked up): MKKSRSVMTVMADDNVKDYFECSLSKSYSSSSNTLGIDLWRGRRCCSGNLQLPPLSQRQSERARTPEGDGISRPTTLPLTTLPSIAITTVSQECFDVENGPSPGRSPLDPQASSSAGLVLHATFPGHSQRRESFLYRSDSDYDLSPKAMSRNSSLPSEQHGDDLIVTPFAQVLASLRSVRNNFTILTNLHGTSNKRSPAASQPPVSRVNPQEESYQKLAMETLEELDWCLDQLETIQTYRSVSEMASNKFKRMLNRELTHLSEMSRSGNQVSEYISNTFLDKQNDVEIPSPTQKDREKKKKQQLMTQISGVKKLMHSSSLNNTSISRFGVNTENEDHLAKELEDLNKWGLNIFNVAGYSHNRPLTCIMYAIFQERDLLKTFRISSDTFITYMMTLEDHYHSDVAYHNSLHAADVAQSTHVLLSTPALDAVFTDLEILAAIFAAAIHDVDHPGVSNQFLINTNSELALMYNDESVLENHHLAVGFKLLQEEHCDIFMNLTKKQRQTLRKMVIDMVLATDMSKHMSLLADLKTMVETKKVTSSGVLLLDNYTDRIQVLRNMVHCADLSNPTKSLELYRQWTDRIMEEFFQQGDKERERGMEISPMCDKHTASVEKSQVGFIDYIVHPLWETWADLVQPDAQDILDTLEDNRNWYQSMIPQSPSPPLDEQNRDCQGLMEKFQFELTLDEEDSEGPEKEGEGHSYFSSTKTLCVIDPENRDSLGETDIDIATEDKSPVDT
In short: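 ACTOne HEK293 cells carry a modified cAMP-gated CNG channel and express endogenous PDE4; plated 1000 cells/well, compounds up to 22.9 uM final. Membrane-potential dye fluorescence (ex 535/em 590) was read; parental cells received 10 uM forskolin + 100 uM RO 20-1724.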

CN(C)CCSS(=O)(=O)O
inactive: Potency [1] > 11.4 µM | activity change, negative = inhibition [2] 6.2% | activity change, negative = inhibition [3] 5.08% | activity, negative = inhibition [4] -1.46% | Potency [5] > 46 µM | Potency [6] > 9.22 µM | Potency [7] | Potency [8]

CC(C)(CCC(C)(C)c1ccccc1)c1ccccc1
inactive: Potency [1] > 11.4 µM | activity change, negative = inhibition [2] -0.999% | activity change, negative = inhibition [3] 5.11% | activity, negative = inhibition [4] -2.84% | Potency [5] > 46 µM | Potency [6] > 9.22 µM | Potency [7] | Potency [8]

Nc1nc2c(c(=O)[nH]1)CN(CCCN1CCOCC1)CN2
inactive: Potency [1] > 11.4 µM | activity change, negative = inhibition [2] 1.77% | activity change, negative = inhibition [3] 5.13% | activity, negative = inhibition [4] 12.2% | Potency [5] > 46 µM | Potency [6] > 9.22 µM | Potency [7] | Potency [8]

CO[C@@H]1/C=C\O[C@]2(C)Oc3c(C)c(O)c4c(O)c(c(CN5CCN(C)CC5)c(O)c4c3C2=O)NC(=O)/C(C)=C\C=C[C@@H](C)[C@@H](O)[C@H](C)[C@@H](O)[C@H](C)[C@H](OC(C)=O)[C@@H]1C
inactive: Potency [1] > 11.4 µM | activity change, negative = inhibition [2] -8.05% | activity change, negative = inhibition [3] 7.34% | activity, negative = inhibition [4] -6.61% | Potency [5] > 46 µM | Potency [6] > 9.22 µM | Potency [7] | Potency [8]

CC(=O)O[C@H]1CC[C@]2(C)C(=CC[C@H]3[C@H]4C[C@H]5O[C@]6(CC[C@H](C)CN6)[C@H](C)[C@@H]5[C@]4(C)CC[C@@H]32)C1
inactive: Potency [1] > 11.4 µM | activity change, negative = inhibition [2] 13.4% | activity change, negative = inhibition [3] 0.916% | activity, negative = inhibition [4] 3.85% | Potency [5] > 46 µM | Potency [6] > 9.22 µM | Potency [7] | Potency [8]

COc1ccc2c(c1)[n+]([O-])c(/C(C)=N/NC(N)=S)c(C)[n+]2[O-]
inactive: Potency [1] > 11.4 µM | activity change, negative = inhibition [2] -7.76% | activity change, negative = inhibition [3] 5.82% | activity, negative = inhibition [4] 0.294% | Potency [5] > 46 µM | Potency [6] > 9.22 µM | Potency [7] | Potency [8]

Cc1cccc(CNc2ncnc3[nH]ncc23)c1
inactive: Potency [1] > 11.4 µM | activity change, negative = inhibition [2] -1.11% | activity change, negative = inhibition [3] -3.71% | activity, negative = inhibition [4] -8.78% | Potency [5] > 46 µM | Potency [6] > 9.22 µM | Potency [7] | Potency [8]

C[C@H](CCC(=O)NN)[C@@H]1CC[C@@H]2[C@H]3CC[C@H]4C[C@@H](O)CC[C@@]4(C)[C@@H]3CC[C@]21C
inactive: Potency [1] > 11.4 µM | activity change, negative = inhibition [2] 12.8% | activity change, negative = inhibition [3] 17% | activity, negative = inhibition [4] -5.92% | Potency [5] > 46 µM | Potency [6] > 9.22 µM | Potency [7] | Potency [8]

N[C@@H](CNO)C(=O)O
inactive: Potency [1] > 11.4 µM | activity change, negative = inhibition [2] 7.51% | activity change, negative = inhibition [3] 0.975% | activity, negative = inhibition [4] -9.2% | Potency [5] > 46 µM | Potency [6] > 9.22 µM | Potency [7] | Potency [8]

c1ccc(CN2CCC3(CC2)SSC2(CCN(Cc4ccccc4)CC2)SS3)cc1
inactive: Potency [1] > 11.4 µM | activity change, negative = inhibition [2] 3.33% | activity change, negative = inhibition [3] 3.92% | activity, negative = inhibition [4] -1.41% | Potency [5] > 46 µM | Potency [6] > 9.22 µM | Potency [7] | Potency [8]

CC(C)(C)n1nc(C2CC2)cc1NC(=O)Nc1ccc(Cl)cc1
inactive: Potency [1] > 11.4 µM | activity change, negative = inhibition [2] -5.76% | activity change, negative = inhibition [3] 8.66% | activity, negative = inhibition [4] -5.8% | Potency [5] > 46 µM | Potency [6] > 9.22 µM | Potency [7] | Potency [8]

Nc1nc(-c2ccccc2)c(CC(=O)O)s1
inactive: Potency [1] > 11.4 µM | activity change, negative = inhibition [2] 0.597% | activity change, negative = inhibition [3] 18.8% | activity, negative = inhibition [4] 0.225% | Potency [5] > 46 µM | Potency [6] > 9.22 µM | Potency [7] | Potency [8]

O=C1c2ccccc2C(=O)N1c1ccc(Cc2ccc(N3C(=O)c4ccccc4C3=O)cc2)cc1
inactive: Potency [1] > 11.4 µM | activity change, negative = inhibition [2] -0.978% | activity change, negative = inhibition [3] 8.54% | activity, negative = inhibition [4] -2.37% | Potency [5] > 46 µM | Potency [6] > 9.22 µM | Potency [7] | Potency [8]

O=C(O)C(F)(F)C(F)(F)C(F)(F)C(F)(F)C(=O)O
inactive: Potency [1] > 11.4 µM | activity change, negative = inhibition [2] -0.129% | activity change, negative = inhibition [3] 6.75% | activity, negative = inhibition [4] 5.2% | Potency [5] > 46 µM | Potency [6] > 9.22 µM | Potency [7] | Potency [8]

OC1(C(O)(c2ccc(-c3ccccc3)cc2)c2ccc(-c3ccccc3)cc2)CCCCC1
inactive: Potency [1] > 11.4 µM | activity change, negative = inhibition [2] 7.3% | activity change, negative = inhibition [3] 2.32% | activity, negative = inhibition [4] 1.1% | Potency [5] > 46 µM | Potency [6] > 9.22 µM | Potency [7] | Potency [8]

CNC[C@@H](SC)c1ccc(O)c(O)c1
inactive: Potency [1] > 11.4 µM | activity change, negative = inhibition [2] 1.24% | activity change, negative = inhibition [3] 7.41% | activity, negative = inhibition [4] 21% | Potency [5] > 46 µM | Potency [6] > 9.22 µM | Potency [7] | Potency [8]
